Consider 37 compounds from PubChem BioAssay AID1347145 (National Center for Advancing Translational Sciences (NCATS), 2019).

Inconclusive results are not listed. Activity calls are given as the source filed them. Calls come from the whole dose curve; as a rule, active = well fitted inhibition curve with a large enough effect; inconclusive = small, poorly fitted or top-dose-only effect; inactive = no such curve, though single readings can be large or run the other way.
Potency is the fitted concentration of half-maximal effect.
Throughout, for activity change, negative = inhibition: 0% is about no effect.

N-terminal Xaa-Pro-Lys N-methyltransferase 1 (Homo sapiens), sequence (Q9BV86 whole entry, looked up): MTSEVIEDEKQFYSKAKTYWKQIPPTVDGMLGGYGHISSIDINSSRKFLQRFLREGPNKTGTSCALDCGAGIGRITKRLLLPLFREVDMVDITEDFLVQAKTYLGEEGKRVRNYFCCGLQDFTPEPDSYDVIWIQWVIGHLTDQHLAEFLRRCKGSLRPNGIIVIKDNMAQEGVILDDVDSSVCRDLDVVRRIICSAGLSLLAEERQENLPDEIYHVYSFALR

The target of this assay is N-terminal Xaa-Pro-Lys N-methyltransferase 1 (Homo sapiens) (UniProt Q9BV86). Put plainly: qHTS Assay for Inhibitors of N-terminal methyltransferase 1 (NTMT1): MTaseGlo Assay Confirmatory Screen, Round 1. The conditions noted are these: Recombinant NTMT1, MTase-Glo SAH luminescence; series mostly up to 57.1 µM; activity change, negative = inhibition: at the top concentration. The gist of the method:
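Luminescence from MTase-Glo conversion of SAH to ATP measured activity after a 30 min RT reaction with 1 µM SPKRIA substrate, 100 µM SAM and 125 nM enzyme. Normalization used no-enzyme and DMSO controls, followed by Hill fitting.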
In general terms: qHTS replaces the single test concentration by a dilution series.
As for `C[C@H](Cc1ccccc1)Nc1ncnc2c1ncn2[C@@H]1O[C@H](CO)C(O)[C@H]1O` (some centres not stated), the “activity change, negative = inhibition” value is -5.33% (inactive). As to `OCC1OC(n2cnc3c(=S)nc[nH]c32)C(O)C1O` (configuration not stated), the “activity change, negative = inhibition” value is -6.41% (inactive). On the same count and under the same terms, the same measure for `NC(=S)c1ccc[n+]([C@@H]2O[C@@H](COP(=O)([O-])OP(=O)(O)OC[C@H]3O[C@@H](n4cnc5c(N)ncnc54)[C@H](OP(=O)(O)O)[C@@H]3O)C(O)C2O)c1` (some centres not stated): 11.4% (inactive); for `C=C1OC(CO)(n2cnc3c(N)ncnc32)C(O)C1O` (configuration not stated): 5.77% (inactive). Still for that read-out and setting: as for `COc1cc2nc(N3CCN(C(C)=O)CC3)nc(NC3CC3)c2cc1OC`, the figure is 2.41% (inactive); as for `Nc1ncnc2c1ncn2[C@@H]1O[C@H](COP(=O)(O)OP(=O)(O)O)[C@@H](O)[C@H]1O`, 7.5% (inactive); as for `COc1cc2nc(N3CCCN(C)CC3)nc(NC3CCOCC3)c2cc1OC`, 10.6% (inactive). Same read-out and setting: as for `Nc1nc(Cl)nc2c1ncn2[C@@H]1O[C@H](COP(=O)(O)OP(=O)(O)OP(=O)(O)O)C(O)[C@H]1O` (some centres not stated), the figure is 65.2% (inactive).

Take `CSc1nc(N)c2ncn([C@@H]3O[C@H](COP(=O)(O)OP(=O)(O)O)C(O)[C@H]3O)c2n1` (some centres not stated): the “activity change, negative = inhibition” value is -5.89% (inactive). Still for that read-out and setting: as for `Nc1nc(Nc2ccccc2)nc2c1ncn2[C@@H]1O[C@@H](CO)[C@H](O)[C@H]1O`, the figure is 2.31% (inactive); as for `C[C@H](Cc1ccccc1)Nc1ncnc2c1ncn2[C@@H]1O[C@H](CO)[C@@H](O)[C@H]1O`, 0.792% (inactive); as for `Nc1ncnc2c1ncn2[C@@H]1O[C@H](COP(=O)(O)O)[C@@H](O)[C@H]1O`, 743% (inactive).

With `CCN(c1cc(-c2ccc(CN3CCOCC3)cc2)cc(C(=O)NCc2c(C)cc(C)[nH]c2=O)c1C)C1CCOCC1`, the “activity change, negative = inhibition” value is 13.3% (inactive). As for `COc1cc2c(NC3CCN(C(C)C)CC3)nc(N3CCCN(C)CC3)nc2cc1OCCOCCN(C)C`, the “activity change, negative = inhibition” value was -17.7% (inactive). The same measure, in the same setting: the same measure for `O=c1[nH]cnc2c1ncn2C1O[C@H](CO)[C@@H](O)[C@H]1O` (some centres not stated): 6.52% (inactive); for `Nc1ncnc2c1ncn2[C@H]1C[C@H](O)[C@@H](CO)O1`: 15.6% (inactive); for `CCN1CCN(c2nc(NC3CC3)c3cc(OC)c(OC)cc3n2)CC1`: 0.219% (inactive).

As to `Nc1ncnc2c1ncn2[C@@H]1O[C@H](COP(=O)(O)OP(=O)(O)OP(=O)(O)OP(=O)(O)OC[C@@H]2O[C@H](n3cnc4c(N)ncnc43)[C@@H](O)[C@H]2O)[C@@H](O)[C@H]1O`, the “activity change, negative = inhibition” value was 1000% (inactive). With `Nc1nc(Cl)nc2c1ncn2[C@@H]1O[C@H](CO)[C@H](O)[C@H]1O`, the “activity change, negative = inhibition” value is 3.82% (inactive). As for `CNC(=O)[C@H]1O[C@H](n2cnc3c(NCc4cccc(I)c4)ncnc32)[C@@H](O)[C@@H]1O`, the “activity change, negative = inhibition” value is -4.49% (inactive). The same measure, in the same setting: as for `CO[C@@H]1[C@@H]2OP(=O)(O)OC[C@H]2O[C@H]1n1c(Sc2ccc(Cl)cc2)nc2c(N)ncnc21`, the figure is -3.23% (inactive). On the same count and under the same terms, the same measure for `C/C(=C\CNc1ncnc2c1ncn2[C@@H]1O[C@H](CO)[C@@H](O)[C@H]1O)CO`: 35.2% (inactive). Same read-out and setting: as for `CNc1nc(N2CCN(C)CC2)nc2cc(OC)c(OC)cc12`, the figure is -0.109% (inactive).

Consider `COc1cc2c(NC3CCN(C)CC3)nc(N3CCCN(C)CC3)nc2cc1OCCCN1CCOCC1`, for which the “activity change, negative = inhibition” value was -9.55% (inactive). Still for that read-out and setting: the same measure for `NCCNC(=O)Cc1ccc(NC(=O)Cc2ccc(Nc3ncnc4c3ncn4[C@@H]3O[C@H](CO)[C@@H](O)[C@H]3O)cc2)cc1`: -4.61% (inactive); for `CNc1ncnc2c1ncn2[C@H]1C[C@H](O)[C@@H](CO)O1`: 7.11% (inactive). On to `CSc1ncnc2c1ncn2C1OC(CO)C(O)C1O` (configuration not stated), for which the Potency was 30.6 µM (active). For the compound `Nc1ncnc2c1ncn2[C@H]1O[C@H](CO)[C@@H](O)[C@@H]1O`, the “activity change, negative = inhibition” value is -6.56% (inactive).

Turning to `Nc1ncnc2c1ncn2C1OC(COP(=O)(O)O)C(O)C1O` (configuration not stated), the “activity change, negative = inhibition” value was 960% (inactive). On the same count and under the same terms, as for `OC[C@H]1O[C@@H](n2cnc3c(NCc4ccccc4)ncnc32)[C@H](O)[C@@H]1O`, the figure is -6.1% (inactive); as for `Nc1ncnc2c1ncn2C1C[C@H](O)[C@@H](CO)O1` (some centres not stated), 1.97% (inactive); as for `CNC(=O)[C@H]1O[C@@H](n2cnc3c(NCc4ccc(N)cc4)ncnc32)[C@H](O)[C@@H]1O`, 0.731% (inactive). On the same count and under the same terms, the same measure for `COc1cc2c(NC3CCN(C)CC3)nc(N3CCN(C)CC3)nc2cc1OCCOCCN(C)C`: -10.4% (inactive); for `CCCCC#Cc1nc(NC)c2ncn([C@@H]3O[C@@H](CO)[C@H](O)[C@H]3O)c2n1`: 5.36% (inactive). As to `COc1cc2nc(N3CCN(C(N)=O)CC3)nc(NC3CC3)c2cc1OC`, the “activity change, negative = inhibition” value is -13.1% (inactive).

For the compound `CNC(=O)c1cnn(-c2nc(N)c3ncn([C@@H]4O[C@H](CO)[C@@H](O)[C@H]4O)c3n2)c1`, the “activity change, negative = inhibition” value was 5.01% (inactive). On the same count and under the same terms, the same measure for `Nc1ncnc2c1ncn2[C@H]1O[C@@H](CSCC[C@@H](N)C(=O)O)[C@H](O)[C@@H]1O`: 481% (inactive).
